# Screening data: PubChem, National Center for Advancing Translational Sciences (NCATS)
# MARV entry inh – qHTS for inhibitors of binding or entry into cells for Marburg Virus; Marburg virus pseudotyped entry inhibition, cell reporter; Potency, µM (titrated, usually from 37.8 µM), for inactives: at the highest dose activity change, negative = inhibition, usual class: inhibitors; hit rate 1.8% among 300,000; calls by dose curve; tested in HEK293 cells; further: potency means the concentration at half of the fitted maximal effect
# FMDV inh – High Throughput Screening for Foot and Mouth Disease Virus Antivirals; FMDV antiviral cell-based qHTS; Potency, µM (series often up to 57.9 µM), for the others: at the top dose activity change, negative = inhibition, most hits filed as inhibitors; hit rate 1.2% among 410,000; calls by dose curve; tested in HEK293T cells; further: read-out not given here; potency means the concentration at half of the fitted maximal effect; nearly all actives have a fitted effect of over 45% in size
# VACV mCherry inh – qHTS for Stage-Specific Inhibitors of Vaccinia Orthopoxvirus: mCherry Reporter Primary qHTS | Vaccinia virus mCherry reporter infection, fluorescence | Potency, µM (series often up to 36.5 µM), without a hit: at the highest dose activity change, negative = inhibition, most hits filed as inhibitors | hit rate 0.63% among 310,000 | AID 720579, 2013; calls by dose curve; tested in A549 cells; further: potency means the concentration at half of the fitted maximal effect; nearly all actives have a fitted effect of over 35% in size
# HCMV antiviral – qHTS Assay for inhibitors of the human cytomegalovirus (HCMV). HFF cells, HCMV-luciferase reporter, 72 h; active compounds read low. activity change, negative = inhibition, % at 57.5 µM. hit rate 4.5% among 410,000. AID 1259415, 2018; in the data active means activity change below about -60%; inconclusive means no clear call, values can overlap the other calls; inactive means above about -39%
#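 Screen run at 2 compound doses on HFFs infected with reporter HCMV, MOI 1 PFU/cell. Luciferase activity from cell lysates at 72 h post infection gave inhibition relative to buffer-only and Salinomycin wells.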
# Lassa entry inh – qHTS for Inhibitors of binding or entry into cells for Lassa Virus. Lassa virus pseudotype entry inhibition, cell reporter. Potency, µM (series often up to 37.9 µM), inactives show top-dose activity change, negative = inhibition, usual class: inhibitors. hit rate 1.2% among 300,000. AID 540256, 2011; calls by dose curve; tested in HEK293 cells; further: potency means the concentration at half of the fitted maximal effect; nearly all actives have a fitted effect of over 50% in size
# Vaccinia Venus – qHTS for Stage-Specific Inhibitors of Vaccinia Orthopoxvirus: Venus Reporter Primary qHTS. Vaccinia virus Venus reporter expression, fluorescence. Potency, µM (titrated, usually from 36.5 µM), inactives show at the highest dose activity change, negative = inhibition, most hits filed as inhibitors. hit rate 0.46% among 330,000; calls by dose curve; tested in A549 cells; further: potency means the concentration at half of the fitted maximal effect; nearly all actives have a fitted effect of over 30% in size
# * hit, by the source's call; i = inactive; ? = inconclusive; . = no result shown; [ ] = another dose, or the depositor's remark. Compounds with a hit are over-represented: about 6.5% of the library has one in this group of screens. On the % scale 0 is the no-effect control and ±100 the full control effect.
SMILES,MARV entry inh,FMDV inh,VACV mCherry inh,HCMV antiviral,Lassa entry inh,Vaccinia Venus
Cc1ccc(C(=O)N[C@@H](C)CN2C3=NC[C@H](Cc4ccccc4)N3C[C@H]2Cc2ccc(O)cc2)cc1Br,.,-24%,?,.,.,13µM*
Cc1ccsc1C(=O)N1CCCC(C)(C(=O)NS(=O)(=O)C2CC2)C1 (centres undefined),.,-8%,10%,5,.,1%
COc1ccccc1N(CC(=O)Nc1c(C)cccc1C)S(C)(=O)=O,-1%,.,-1%,-8,4%,-10%
CCOc1ccc(CCN2C(=S)N([C@@H](Cc3ccc(O)cc3)CN3CCCC3CN3C(=S)NC[C@@H]3Cc3ccc(O)cc3)C[C@@H]2CC(C)C)cc1 (some centres undefined),.,?,?,-80*,.,?
COc1cccc(N(C(=O)CCl)C(C(=O)NCCc2ccccc2)c2cccs2)c1 (centres undefined),?,16µM*,?,-100*,?,?
OCCCn1c(CCNc2nc(-c3ccc(Cl)cc3)cs2)nc2cc(C(F)(F)F)ccc21,.,-15%,?,-63*,.,-21%
COc1ccccc1CN1CCCC(C(=O)c2ccccc2OC)C1 (centres undefined),?,-13%,?,3,?,-3%
CN(Cc1ccccc1)C(=O)c1ccc(CSc2nc3cccnc3n2Cc2ccccc2)cc1,.,?,?,-71*,?,?
COc1ccccc1C(=O)N[C@@H]1c2ccccc2C2(CCN(Cc3nccs3)CC2)[C@H]1OC,.,-14%,-21%,.,.,-6%
CCn1c(SCC(=O)N/N=C/c2ccc(C)o2)nnc1-c1ccc(C(C)(C)C)cc1,-21%,32µM*,-19%,-11,?,-18%
Cc1ccc(S(=O)(=O)c2cn(Cc3ccccc3)c3cc(N4CCCC4)c(F)cc3c2=O)cc1,.,-1%,0%,3,8%[46.1 µM],-8%
COc1ccc(OC)c(-c2cc(Cl)c3c(c2)CC(CNC(=O)/C=C/c2ccccn2)O3)c1 (centres undefined),.,11%,-2%,.,.,-8%
COc1cc(CNCc2cccs2)ccc1OCc1ccccc1,-84%,.,?,-31,11%,-14%
Nc1ncnc2c1ncn2[C@@H]1O[C@H](C(=O)NCc2ccc(OC(F)(F)F)cc2)[C@@H](O)[C@H]1O,.,0%,32%,-19,.,6%
Cc1cccc(NC(=O)c2nc[nH]c2C(=O)Nc2ccccc2[N+](=O)[O-])c1,23%,4%,?,-37,-25%,-18%
Cc1ccc(-n2cccn2)c(CN2CCCC(C(=O)c3ccc4c(c3)OCO4)C2)c1 (centres undefined),10µM*,-23%,i,-73*,?,-17%
Clc1ccc(CSC(Cn2ccnc2)c2ccc(Cl)cc2Cl)cc1 (centres undefined),?,?,-2%,?,?,?
CN(C)c1ccc(/C=C/c2cccc[n+]2[O-])cc1,-19%[46.1 µM],5%,i,135,?,-8%
CN(c1ccc(C(=O)NCCSC(C)(C)C)cc1)S(=O)(=O)c1ccccc1,-17%,23%,i,-30,23µM*,-17%
CCc1nc2ccc(C(=O)NCCCN3CCCC3=O)cn2c1N(CC)C(=O)NCCc1ccccc1,.,0%,4%,3,.,7%
Cc1ccc(CN2CCCN(Cc3ccc(Cl)cc3)S2(=O)=O)cc1,0%[46.1 µM],-5%,-5%,18,16%[46.1 µM],5%
Cc1ccc(OCCSc2nc3ccc(NC(=O)c4ccc5c(c4)OCO5)cc3s2)cc1,-2%[46.1 µM],?,?,-6,-27%[46.1 µM],11µM*
CC(O)CNCCNCc1c(OCc2ccccc2)ccc2ccccc12 (centres undefined),?,.,-2%,-38,9.2µM*,-26%
COC(=O)[C@@H](Cc1c[nH]c2ccccc12)NC(=O)c1ccc2c(c1)OCO2,.,-2%,.,-105*,.,.
O=C1c2cccnc2C(=O)N1c1nc(-c2ccccc2)cs1,.,.,-24%,.,.,-13%
SMILES,MARV entry inh,FMDV inh,VACV mCherry inh,HCMV antiviral,Lassa entry inh,Vaccinia Venus
Cn1nc(C(F)(F)F)c(/C=N/OC(=O)c2ccccc2)c1Sc1ccc(Cl)cc1,?,?,.,-63*,?,-23%
CCN(CC)S(=O)(=O)c1ccc2c(c1)c(=O)c(C(=O)NCc1ccc(Cl)cc1)cn2C,11%[46.1 µM],-10%,?,6,?,-22%
CN(C(=O)OC(C)(C)C)c1ccc(-c2nc3ccccc3s2)cc1,.,100µM*,.,-95*,.,.
Nc1nnc(SCc2cn3cc(Cl)ccc3n2)s1,?,19%,i,38,-19%[46.1 µM],-7%
CCN1CCN(C(=O)c2sc3ncnc(NCC4CCCO4)c3c2C)CC1 (centres undefined),.,-9%,-10%,.,.,-4%
CC(C)(C)NC(=O)C12CCC(C)(c3nc4ccccc4nc31)C2(C)C (centres undefined),?,-28%,.,-94*,-10%,.
CC(C)(C)c1ccc(/C=C/C(=O)NC2=NCCS2)cc1,-27%,-22%,.,63,14µM*,-29%
CCc1ccc(CN2CCC(n3nccc3NC(=O)c3ccccc3Cl)CC2)cc1,?,32µM*,-27%,-10,?,-23%
COc1ccccc1Nc1ccc(NC(=O)c2cccc([N+](=O)[O-])c2C)cc1,.,?,.,-62*,.,.
COc1cc(CNCCc2c[nH]c3ccccc23)ccc1OCc1ccc(F)cc1,?,-7%,10µM*,17,-21%,?
CNC(=O)c1nnsc1S(=O)(=O)c1ccc(Cl)cc1,2.8µM*,?,?,-94*,?,?
O=C1C=C(Nc2ccccc2O)c2ccccc2C1=O,?,?,5µM*,-93*,?,?
COCC(=O)Nc1cc(C(=O)N2CCc3c(Cl)cccc3C2)c2c(c1)nc(-c1ccncc1)n2C,.,-3%,i,.,.,0%
COc1ccc(-c2cc(NC=O)c3ncc(-c4ccc(OC)c(OC)c4)n3c2)c(OC)c1,.,-36%,-22%,-74*,.,?
COc1ccc(C2=Nn3c(nnc3-c3ccccc3)SC2)cc1OC,-30%,-8%,.,4,-27%,.
COCCN1C(=O)c2oc3cc(C)cc(C)c3c(=O)c2C1c1cccc(O)c1 (centres undefined),-24%[46.1 µM],-9%,-2%,-4,6%[46.1 µM],-2%
CCOc1ccc(NCc2cccn2-c2nnc(N3CCC(C(=O)NCCOC)CC3)s2)cc1,?,-22%,-6%,-35,.,-6%
Cc1nn(-c2ccccc2)c(N)c1Sc1cccc([N+](=O)[O-])c1,-21%,?,.,-76*,0%,.
CCn1c(NCc2cc(Br)ccc2NS(=O)(=O)c2ccc(C)cc2)nc2ccccc21,?,3%,.,-12,?,-24%
CC1Cc2cc(S(=O)(=O)N3CCC(C(=O)NCc4ccco4)CC3)ccc2N1C(=O)C1CCC1 (centres undefined),13µM*,-15%,-19%,?,?,-23%
Cc1ccc(NC(=O)CSCC(=O)NCCc2ccccc2)cc1,1%,27%,-14%,1,-1%,-15%
COc1cccc(N2CCN(c3c(C#N)c(C(F)(F)F)nn3C)CC2)c1,?,?,.,-94*,?,-24%
O=C(c1ccccc1F)N1CC(=O)N2[C@@H](CO)[C@H](c3ccc(Br)cc3)[C@@H]2C1,.,.,.,14,.,.
CCn1c(-c2nonc2N)nc2ccncc21,.,.,.,.,-6%,.
